Test results: PubChem BioAssay AID1159580 (chemical genetic matrix, 2015)
The campaign covered roughly 5,500 compounds. About 2,000 (36%) were called active. Roughly 18% stayed inconclusive and do not appear here. Rule as the data show it: active = normalized growth mostly below about 0.91 (no sharp cut-off); inconclusive = no clear call, values can overlap the other calls; inactive = mostly above about 0.92. The list shows a part of the results.

Assay: chemical genetic growth profiling, strain panel (AID 1159580);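 also: tested at 20 µM; growth read once vehicle control cultures reached saturation at 30 °C; 1 = growth at the plate median or of vehicle wells; lower values mean less growth of the strain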
Conditions: S. cerevisiae deletion strains, growth OD

Measured: normalized growth

O=c1oc2ccccc2cc1O
inactive: locus YAL021C, strain ccr4, hits give low values 0.986 | locus YAL026C, strain drs2, hits give low values 0.975 | locus YAL030W, strain snc1, hits give low values 0.993 | locus YBL061C, strain skt5, hits give low values 0.993 | locus YBR009C, strain hhf1, hits give low values 1 | locus YBR021W, strain FUR4, hits give low values 1.03 | locus YBR023C, strain chs3, hits give low values 0.993 | locus YBR171W, strain sec66, hits give low values 0.977 | locus YBR229C, strain ROT2, hits give low values 1.03 | locus YBR231C, strain swc5, hits give low values 1.01 | locus YBR279W, strain paf1, hits give low values 0.994 | locus YCL011C, strain gbp2, hits give low values 1.01 | locus YCL016C, strain dcc1, hits give low values 0.999 | locus YCL029C, strain bik1, hits give low values 1.02 | locus YCL061C, strain MRC1, hits give low values 0.991 | locus YCL069W, strain vba3, hits give low values 0.968 | locus YCR088W, strain abp1, hits give low values 0.986 | locus YDL005C, strain med2, hits give low values 0.986 | locus YDL035C, strain GPR1, hits give low values 1.06 | locus YDL040C, strain nat1, hits give low values 0.994 | locus YDL074C, strain BRE1, hits give low values 1.13 | locus YDL101C, strain DUN1, hits give low values 1.01 | locus YDL134C, strain PPH21, hits give low values 1.07 | locus YDL185W, strain tfp1, hits give low values 0.998 | locus YDL192W, strain arf1, hits give low values 1.03 | locus YDR001C, strain nth1, hits give low values 0.984 | locus YDR069C, strain doa4, hits give low values 0.991 | locus YDR101C, strain arx1, hits give low values 0.991 | locus YDR137W, strain rgp1, hits give low values 0.969 | locus YDR159W, strain sac3, hits give low values 1.03 | locus YDR162C, strain NBP2, hits give low values 1.04 | locus YDR195W, strain ref2 1.01 | locus YDR297W, strain sur2, hits give low values 0.989 | locus YDR318W, strain mcm21, hits give low values 0.995 | locus YDR334W, strain swr1, hits give low values 0.96 | locus YDR335W, strain msn5, hits give low values 1 | locus YDR388W, hits give low values 0.992 | locus YDR392W, strain spt3, hits give low values 0.983 | locus YDR502C, strain sam2, hits give low values 0.986 | locus YEL003W, strain gim4, hits give low values 0.993 | locus YEL037C, strain rad23, hits give low values 0.979 | locus YEL061C, strain CIN8 (second series), hits give low values 0.976 | locus YER015W, strain faa2, hits give low values 1.01 | locus YER016W, strain bim1, hits give low values 1 | locus YER110C, hits give low values 0.974 | locus YER111C, strain swi4, hits give low values 0.988 | locus YER155C, strain BEM2 (second series), hits give low values 0.989 | locus YER155C, strain BEM2, hits give low values 1.02 | locus YER167W, strain BCK2, hits give low values 1.03 | locus YFR010W, strain ubp6, hits give low values 0.963 | locus YGL078C, strain dbp3, hits give low values 0.953 | locus YGL086W, strain mad1, hits give low values 0.994 | locus YGL167C, strain pmr1, hits give low values 0.99 | locus YGL173C, strain kem1, hits give low values 0.996 | locus YGL227W, strain vid30, hits give low values 0.995 | locus YGL240W, strain doc1, hits give low values 0.984 | locus YGL248W, strain PDE1, hits give low values 1.04 | locus YGL253W, strain hxk2, hits give low values 0.994 | locus YGR135W, strain pre9, hits give low values 0.969 | locus YGR252W, strain gcn5, hits give low values 0.924 | locus YHR013C, strain ard1, hits give low values 1.04 | locus YHR027C, strain rpn1, hits give low values 0.986 | locus YHR079C, strain IRE1 (second series), hits give low values 0.986 | locus YHR094C, strain hxt1, hits give low values 0.989 | locus YHR129C, strain ARP1, hits give low values 1.06 | locus YHR142W, strain chs7, hits give low values 0.974 | locus YHR200W, strain rpn10, hits give low values 0.983 | locus YIL066C, strain RNR3, hits give low values 1.04 | locus YIL073C, strain SPO22, hits give low values 1.08 | locus YIL125W, strain kgd1, hits give low values 1 | locus YIR030C, strain dcg1, hits give low values 1 | locus YJL092W, strain hpr5, hits give low values 0.987 | locus YJL095W, strain BCK1 (second series), hits give low values 0.982 | locus YJL095W, strain BCK1, hits give low values 1.11 | locus YJL115W, strain asf1, hits give low values 0.98 | locus YJL129C, strain trk1, hits give low values 0.989 | locus YJL134W, strain LCB3, hits give low values 1.02 | locus YJL154C, strain vps35, hits give low values 0.987 | locus YJL164C, strain tpk1, hits give low values 0.99 | locus YJL166W, strain qcr8, hits give low values 0.992 | locus YJL168C, strain set2, hits give low values 0.989 | locus YJL187C, strain SWE1 (second series), hits give low values 1.03 | locus YJL187C, strain SWE1, hits give low values 0.996 | locus YKL009W, strain mrt4, hits give low values 0.937 | locus YKL068W, hits give low values 0.978 | locus YKL085W, strain MDH1 (second series), hits give low values 0.99 | locus YKL085W, strain MDH1, hits give low values 0.99 | locus YKL160W, strain elf1, hits give low values 1.01 | locus YKL190W, strain CNB1, hits give low values 1.04 | locus YKR001C, strain vps1, hits give low values 1.02 | locus YKR026C, strain gcn3, hits give low values 0.988 | locus YKR091W, strain srl3, hits give low values 0.994 | locus YLL001W, strain dnm1, hits give low values 0.985 | locus YLL026W, hits give low values 1 | locus YLL041C, strain sdh2, hits give low values 1.01 | locus YLR027C, strain aat2, hits give low values 1.01 | locus YLR039C, strain RIC1, hits give low values 1.16 | locus YLR058C, strain SHM2, hits give low values 1.04 | locus YLR102C, strain apc9, hits give low values 1.01 | locus YLR221C, strain rsa3, hits give low values 1 | locus YLR258W, strain gsy2, hits give low values 0.987 | locus YLR262C, strain YPT6 (second series), hits give low values 0.898 | locus YLR262C, strain YPT6, hits give low values 1.07 | locus YLR268W, strain sec22, hits give low values 0.997 | locus YLR320W, strain mms22, hits give low values 1 | locus YLR342W, strain FKS1 (second series), hits give low values 1.04 | locus YLR342W, strain FKS1, hits give low values 0.985 | locus YLR357W, strain rsc2, hits give low values 1 | locus YLR370C, strain arc18, hits give low values 0.983 | locus YLR371W, strain rom2, hits give low values 1.02 | locus YLR384C, strain iki3, hits give low values 1 | locus YLR418C, strain cdc73, hits give low values 1.11 | locus YML016C, strain PPZ1, hits give low values 1.03 | locus YML032C, strain rad52, hits give low values 0.995 | locus YML120C, strain ndi1, hits give low values 0.981 | locus YML124C, strain tub3, hits give low values 1.01 | locus YMR058W, strain fet3, hits give low values 0.984 | locus YMR078C, strain ctf18, hits give low values 0.985 | locus YMR125W, strain sto1, hits give low values 0.972 | locus YMR129W, hits give low values 1 | locus YMR205C, strain PFK2, hits give low values 1.01 | locus YMR223W, strain ubp8, hits give low values 1 | locus YMR231W, strain pep5, hits give low values 0.977 | locus YMR307W, strain GAS1, hits give low values 1.3 | locus YNL067W, strain RPL9B, hits give low values 1.03 | locus YNL071W, strain lat1, hits give low values 0.978 | locus YNL128W, strain TEP1, hits give low values 1.03 | locus YNL209W, strain ssb2, hits give low values 0.998 | locus YNL233W, strain BNI4, hits give low values 1.08 | locus YNL248C, strain rpa49, hits give low values 0.958 | locus YNL250W, strain rad50, hits give low values 1.01 | locus YNL271C, strain bni1, hits give low values 0.987 | locus YNL298W, strain CLA4, hits give low values 0.993 | locus YNL307C, strain MCK1, hits give low values 1 | locus YNL322C, strain KRE1 (second series), hits give low values 0.989 | locus YNR049C, strain mso1, hits give low values 0.998 | locus YNR052C, strain pop2, hits give low values 0.948 | locus YOL012C, strain htz1 1.2 | locus YOL147C, strain pex11, hits give low values 1 | locus YOR001W, strain rrp6, hits give low values 0.985 | locus YOR061W, strain CKA2, hits give low values 1.02 | locus YOR069W, strain VPS5, hits give low values 1.02 | locus YOR070C, strain gyp1, hits give low values 0.997 | locus YOR080W, strain dia2, hits give low values 0.984 | locus YOR083W, strain WHI5, hits give low values 0.986 | locus YOR106W, strain vam3, hits give low values 0.946 | locus YOR136W, strain idh2, hits give low values 0.985 | locus YOR144C, strain elg1, hits give low values 0.996 | locus YOR184W, strain ser1, hits give low values 0.98 | locus YOR265W, strain rbl2, hits give low values 0.992 | locus YOR270C, strain vph1, hits give low values 0.87 | locus YOR290C, strain snf2, hits give low values 0.984 | locus YOR316C, strain cot1, hits give low values 0.991 | locus YPL051W, strain arl3, hits give low values 0.997 | locus YPL055C, strain LGE1, hits give low values 1.13 | locus YPL078C, strain atp4, hits give low values 0.966 | locus YPL106C, strain sse1, hits give low values 0.988 | locus YPL240C, strain hsp82, hits give low values 0.997 | locus YPL241C, strain CIN2, hits give low values 1.04 | locus YPR119W, strain clb2, hits give low values 1.01 | locus YPR141C, strain kar3, hits give low values 1 | locus YPR163C, strain tif3, hits give low values 1 | locus YPR167C, strain met16, hits give low values 0.993 | strain wtn01, hits give low values 0.984
